Some test systems named below: SR leukemia; RPMI-8226 leukemia; OVCAR-8 ovarian; OVCAR-5 ovarian; OVCAR-4 ovarian; SK-OV-3 ovarian; IGROV1 ovarian; OVCAR-3 ovarian; HS 578T breast; NCI/ADR-RES ovarian.
Experiment in all cases: NCI-60 one-dose screen, 48 h (100 = growth as untreated, 0 = no growth, -100 = all killed)
Holding throughout (conditions): 10 µM unless noted

About 83,000 compounds went through this panel and 20% of them were active in at least one assay; those are over-represented in the sample as a whole.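 Activity criterion: percent growth below 10, measured after cells in 96-well plates were exposed to a single compound concentration for 48 hours.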 A number with no mark means an inactive call. Calls of active or inactive are those of the source.

Regarding `CCCC(=O)Oc1ccc(/C(=C(\C)c2ccccc2)c2ccc(OCCN(CC)CC)cc2)cc1`, the growth with SR leukemia is 28.2%; in the assay on RPMI-8226 leukemia it was 55.4%; with OVCAR-8 ovarian, 83.3%; in the assay on OVCAR-5 ovarian, 88.7%; in the assay with OVCAR-4 ovarian, 86.6%; with SK-OV-3 ovarian, 91.7%. Also, the growth in the assay on IGROV1 ovarian was 90.7%; with OVCAR-3 ovarian, 94.9%; in the assay on HS 578T breast, 42.6%; in the assay with NCI/ADR-RES ovarian, 86.7%.

Turning to `CC(NNC(C)c1ccccc1)c1ccccc1` (centres undefined), the growth was 91.9% with SR leukemia; 97.8% in the assay with RPMI-8226 leukemia; 115% in the assay on OVCAR-8 ovarian; 107% in the assay on OVCAR-5 ovarian; 112% in the assay on OVCAR-4 ovarian; 110% in the assay on SK-OV-3 ovarian. In addition, the growth with IGROV1 ovarian was 117%; in the assay with OVCAR-3 ovarian it was 118%; with HS 578T breast, 128%; in the assay on NCI/ADR-RES ovarian, 105%.

For the compound `O=[N+]([O-])c1cccc(-c2nc3sccn3c2-c2ccnc(NCCCNS(=O)(=O)c3ccc(C(F)(F)F)cc3)n2)c1`, the growth was 37.5% in the assay on SR leukemia; -4.61% (active) in the assay with RPMI-8226 leukemia; 22.3% in the assay on OVCAR-8 ovarian; 90.6% in the assay on OVCAR-5 ovarian; 15.2% in the assay on OVCAR-4 ovarian; 71.9% with SK-OV-3 ovarian. The growth was 25.6% with IGROV1 ovarian, 28.7% in the assay with OVCAR-3 ovarian, 63.3% in the assay on HS 578T breast and 8.78% (active) with NCI/ADR-RES ovarian.

Take `Clc1cc2c(nn1)Nc1ccccc1S2`: the growth in the assay with SR leukemia is 77.2%; in the assay on RPMI-8226 leukemia, 78.1%; with OVCAR-8 ovarian, 96.2%; in the assay with OVCAR-5 ovarian, 100%; in the assay on OVCAR-4 ovarian it was 95.3%; in the assay with SK-OV-3 ovarian, 99%. In addition, the growth is 27.5% with IGROV1 ovarian, 117% with OVCAR-3 ovarian, 102% in the assay with HS 578T breast and 97.5% in the assay with NCI/ADR-RES ovarian.

Turning to `COc1cc(C(=O)/C=C/c2c(C)n([O-])c3ccc(C(F)(F)F)cc3[n+]2=O)cc(OC)c1OC`, the growth is 24.4% in the assay with SR leukemia; 59.6% in the assay with RPMI-8226 leukemia; 8.63% (active) with OVCAR-8 ovarian; 122% with OVCAR-5 ovarian; 89.5% with OVCAR-4 ovarian; 87.3% in the assay on SK-OV-3 ovarian. Also, the growth in the assay on IGROV1 ovarian was 111%; with OVCAR-3 ovarian it was -18.9% (active); with HS 578T breast, 119%; with NCI/ADR-RES ovarian, 75.7%.

For `Cc1nc2c3c(ncn2n1)Oc1c(c(=O)[nH]c2ccccc12)C3c1ccc(Cl)cc1` (centres undefined), the growth is 100% in the assay with SR leukemia; 86.2% in the assay with RPMI-8226 leukemia; 97.3% with OVCAR-8 ovarian; 101% in the assay on OVCAR-5 ovarian; 97% with OVCAR-4 ovarian; 116% with SK-OV-3 ovarian. The growth is 89.3% in the assay on IGROV1 ovarian, 99.2% in the assay with OVCAR-3 ovarian, 99.7% in the assay with HS 578T breast and 94.7% in the assay with NCI/ADR-RES ovarian.

`CC(=O)Nc1nc(N)nc(NC(C)=O)c1N=O`: the growth in the assay on SR leukemia is 100%; with RPMI-8226 leukemia it was 118%; in the assay with OVCAR-8 ovarian, 109%; in the assay on OVCAR-5 ovarian, 108%; in the assay with OVCAR-4 ovarian, 127%; with SK-OV-3 ovarian it was 103%. Moreover, the growth with IGROV1 ovarian is 131%; with OVCAR-3 ovarian, 99.7%; in the assay on HS 578T breast it was 104%; in the assay with NCI/ADR-RES ovarian, 97.2%.

For `O=[N+]([O-])c1ccc(/C=C/C2(CCl)OCCO2)cc1`, the growth was 1.55% (active) with SR leukemia; 68.5% in the assay on RPMI-8226 leukemia; 82.4% with OVCAR-8 ovarian; 111% with OVCAR-5 ovarian; 102% in the assay with OVCAR-4 ovarian; 103% in the assay with SK-OV-3 ovarian. The figures for the growth in the assay with OVCAR-3 ovarian, in the assay on HS 578T breast and in the assay with NCI/ADR-RES ovarian were 112%, 109% and 98.8%, respectively.

Take `CCCCN(CCCC)C(=N)c1ccnc2ccccc12`: the growth was 92.7% with SR leukemia; 83.1% with RPMI-8226 leukemia; 110% in the assay with OVCAR-8 ovarian; 104% with OVCAR-5 ovarian; 94% in the assay with OVCAR-4 ovarian; 112% in the assay on SK-OV-3 ovarian. Further, the growth is 98.3% in the assay with IGROV1 ovarian, 104% with OVCAR-3 ovarian and 110% in the assay on NCI/ADR-RES ovarian.

Regarding `COC(=O)c1cc2cc(-c3ccc(OC)cc3)cnc2[nH]1`, the growth in the assay on SR leukemia is 10.7%; with RPMI-8226 leukemia, -5.41% (active); in the assay on OVCAR-8 ovarian, 8.62% (active); in the assay on OVCAR-5 ovarian, 44.9%; with OVCAR-4 ovarian it was 30.2%; with SK-OV-3 ovarian, 1.35% (active). Further, the values for the growth in the assay with OVCAR-3 ovarian, with HS 578T breast and in the assay with NCI/ADR-RES ovarian were -55.7% (active), 33.8% and -35.6% (active), respectively.

Turning to `COc1ccc2c(c1)[nH]c(=O)c1c3cc(C)c(C)cc3cn21`, the growth with SR leukemia was 31.9%; in the assay with RPMI-8226 leukemia, -32.2% (active); in the assay with OVCAR-8 ovarian it was -27.5% (active); in the assay with OVCAR-5 ovarian it was 28.8%; in the assay with OVCAR-4 ovarian it was 42.4%; in the assay with SK-OV-3 ovarian, 43.3%. Also, the growth is -21.7% (active) in the assay with IGROV1 ovarian and 8.27% (active) in the assay with NCI/ADR-RES ovarian.

As to `Cc1nc2ncccc2nc1Nc1ccc(S(=O)(=O)Nc2cncs2)cc1`, the growth was 102% in the assay on SR leukemia; 88.4% with RPMI-8226 leukemia; 103% in the assay with OVCAR-8 ovarian; 96.4% in the assay with OVCAR-5 ovarian; 98.6% in the assay on OVCAR-4 ovarian; 86.2% with SK-OV-3 ovarian. Besides, the growth was 51% in the assay on IGROV1 ovarian, 92.8% in the assay with HS 578T breast and 98% in the assay on NCI/ADR-RES ovarian.

As for `O=C(NNC(=O)N1c2ccccc2C=Cc2ccccc21)c1ccc2ccccc2c1`, the growth with SR leukemia is 87.2%; in the assay with RPMI-8226 leukemia, 96.7%; in the assay on OVCAR-8 ovarian, 94.9%; in the assay with OVCAR-5 ovarian, 91.3%; in the assay with OVCAR-4 ovarian, 91.8%; in the assay on SK-OV-3 ovarian it was 110%. Also, the growth was 102% with IGROV1 ovarian, 101% in the assay with OVCAR-3 ovarian, 101% with HS 578T breast and 93% in the assay with NCI/ADR-RES ovarian.

Take `COc1cccc(-c2nc3sccn3c2-c2ccnc(NCCCNS(=O)(=O)c3ccc(F)cc3)c2)c1`: the growth in the assay on SR leukemia is 45.2%; in the assay on RPMI-8226 leukemia, -25.1% (active); in the assay on OVCAR-8 ovarian, 16%; in the assay on OVCAR-5 ovarian, 83.6%; in the assay with OVCAR-4 ovarian, 30.2%; in the assay with SK-OV-3 ovarian it was 74.8%. Besides, the growth in the assay on IGROV1 ovarian is 29.7%; in the assay with OVCAR-3 ovarian, 35.8%; in the assay on HS 578T breast, 63.7%; in the assay with NCI/ADR-RES ovarian it was 10.2%.

The values above are taken from PubChem BioAssay (NCI).
